Reference: PubChem BioAssay AID504332 (National Center for Advancing Translational Sciences (NCATS), 2011)
About 31,000 (8.9%) of roughly 350,000 compounds were called active. Inconclusive results (about 15%) are left out. Calls come from the whole dose curve; as a rule, active = well fitted inhibition curve with a large enough effect; inconclusive = small, poorly fitted or top-dose-only effect; inactive = no such curve, though single readings can be large or run the other way. Shown is part of a subset that was picked to be rich in actives. Where a call stands in place of a potency, no number is given.

Target: Histone-lysine N-methyltransferase EHMT2 (Homo sapiens) (UniProt Q96KQ7)
Sequence (Q96KQ7 913-1193 limits assumed): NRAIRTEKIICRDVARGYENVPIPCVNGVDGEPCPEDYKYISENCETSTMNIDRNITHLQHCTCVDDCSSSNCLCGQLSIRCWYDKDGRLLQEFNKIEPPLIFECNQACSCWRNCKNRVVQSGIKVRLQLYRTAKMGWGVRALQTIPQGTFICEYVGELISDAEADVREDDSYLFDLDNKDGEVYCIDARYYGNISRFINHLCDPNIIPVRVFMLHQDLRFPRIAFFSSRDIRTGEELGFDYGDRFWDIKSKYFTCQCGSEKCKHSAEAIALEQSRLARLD
Assay: qHTS Assay for Inhibitors of Histone Lysine Methyltransferase G9a; note: nearly all actives have a fitted effect of over 75% in size
Conditions: G9a H3K9 monomethylation, AlphaScreen, 2 h; series mostly up to 59 µM
How it was run: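 Readings reflect AlphaScreen signal from monomethyl-H3K9 antibody detection. HMT at 20 nM; substrate b-H3K9 500 nM; cofactor SAM 20 uM; 2 h RT reaction; compounds tested as titrations in qHTS with 15 min preincubation.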
Potency is the fitted concentration of half-maximal effect.

| SMILES | Potency | activity, negative = inhibition |
| --- | --- | --- |
| COC(=O)c1cccc(NC(=O)CSc2nc(C)cc(=O)[nH]2)c1 | inactive |  |
| CCOc1ccccc1C(=O)NC1(C(F)(F)F)NC(=O)N(CCc2ccc(OC)c(OC)c2)C1=O (centres undefined) | inactive |  |
| O=C(CN1CCN(S(=O)(=O)c2ccc(F)cc2)CC1)Nc1ccccc1F | inactive |  |
| COc1cccc(OCC(=O)Nc2ccccc2C(N)=O)c1 |  | 6.62% [at 12.7 µM] (inactive) |
| COc1ccc(NC(=O)C2CCCN(S(=O)(=O)c3c(C)[nH]c(=O)[nH]c3=O)C2)c(OC)c1 (centres undefined) | inactive |  |
| CC(=O)NC(CC(=O)Nc1cccc(S(=O)(=O)N2CCCC2)c1)c1ccccc1 (centres undefined) | inactive |  |
| CC1CCN(C(=S)c2cccc([N+](=O)[O-])c2)CC1 | 35.5 µM (active) |  |
| O=C(N/N=C/c1cc(Cl)cc([N+](=O)[O-])c1O)C(O)(c1ccccc1)c1ccccc1 | 28.2 µM (active) |  |
| CCCCCCC(=O)N(O)C1CC(=O)N(c2ccccc2)C1=O (centres undefined) | 0.794 µM (active) |  |
| Cc1ccc(Nc2cc(C)nc3c(C)ccc([N+](=O)[O-])c23)cc1 | 11.2 µM (active) |  |
| COc1ccc(Cl)cc1C(=O)OCC(=O)NCc1cccs1 | inactive |  |
| Cc1cccc(C(=O)NCc2nnc(SC(C)C(=O)Nc3nnc(C)s3)n2C)c1 (centres undefined) | inactive |  |
| Cn1c(=O)n(C)c2cc(S(=O)(=O)Nc3ccc(F)cc3)ccc21 |  | 72.7% [at 102 µM] (inactive) |
| CC(=O)Nc1cccc(C(=O)OCC(=O)Nc2nnc(-c3ccccc3)o2)c1 | inactive |  |
| Cc1nnc(NCc2ccccc2)c2c1nnn2Cc1ccc(F)cc1 | inactive |  |
| CCCCSCCCNC(=O)C1CCC(CNS(=O)(=O)c2ccc(NC(C)=O)cc2)CC1 (centres undefined) | inactive |  |
| CCCN(CC(=O)Nc1ccccc1C)C(=O)c1cc(=O)[nH]c2ccccc12 | inactive |  |
| O=C(NCc1ccccc1)C(c1ccco1)N(C(=O)c1csnn1)c1ccccc1F (centres undefined) | inactive |  |
| Cc1ccc(-c2nn(-c3ccc(F)cc3)cc2C(=O)NCC(c2cccs2)N2CCOCC2)cc1 (centres undefined) | inactive |  |
| Cc1ccc(NC(=O)CN2c3ccccc3S(=O)(=O)c3ccccc32)cc1F | inactive |  |
| COc1ccc(Cc2nnc(SCC(=O)Nc3ccc(C)c(Cl)c3)[nH]c2=O)cc1 | inactive |  |
| COc1cccc(N2CCN(CC(=O)Nc3ccnn3C3CCCC3)CC2)c1 |  | 3.38% [at 12.7 µM] (inactive) |
| CC(C)C(=O)Nc1ccc2oc(=O)ccc2c1 |  | 10.8% [at 102 µM] (inactive) |
| CN(C)c1ccc(C2Nc3ccccc3C(=O)N2NS(=O)(=O)c2ccccc2)cc1 (centres undefined) | 39.8 µM (active) |  |

| SMILES | Potency | activity, negative = inhibition |
| --- | --- | --- |
| O=S(=O)(c1ccc(-c2ccno2)s1)N1CCCCC1 | inactive |  |
| COc1ccc(-c2cn3ccc(C)cc3n2)cc1 | inactive |  |
| CC(=O)Nc1ccc(NC(=O)CSc2nnc(COc3ccccc3C)n2CC2CCCO2)cc1 (centres undefined) | inactive |  |
| Cc1ccc(C)c(NS(=O)(=O)c2ccc(OCC(=O)NCc3cccnc3)cc2)c1 | inactive |  |
| CCOc1ccc(NC(=O)C(CC(C)C)N2Cc3ccccc3C2=O)cc1 (centres undefined) | inactive |  |
| Cc1ccc2nc(COc3ccccc3NC(=O)Nc3ccc(F)c(Cl)c3)cc(=O)n2c1 | inactive |  |
| COc1ccccc1OCCNCC(O)COc1cccc2[nH]c3ccccc3c12 (centres undefined) | inactive |  |
| CCc1nnc(NC(=O)C2CC(=O)N(c3ccc4c(c3)OCCO4)C2)s1 (centres undefined) | 10 µM (active) |  |
| CCOC(=O)c1cccc(NC(=O)C2CCN(c3ncnc4c3nc3n4CCCCC3)CC2)c1 | inactive |  |
| Cc1c(Cl)cccc1NC(=S)NCc1ccc2c(c1)OCO2 | inactive |  |
| CN(CC(=O)Nc1ccc(OC(F)(F)F)cc1)C(=O)C1CCC1 |  | -37% [at 12.7 µM] (inactive) |
| CN(C)CCN(C(=O)C1CCCCC1)c1nc2cc3c(cc2s1)OCO3 | 70.8 µM (active) |  |
| COc1ccc(C(=O)C2CCCN(S(=O)(=O)c3cccc(C)c3)C2)c(C)c1 (centres undefined) | inactive |  |
| CC1CN(c2nc(-c3ccccc3)nnc2-c2ccccc2)CC(C)O1 (centres undefined) | inactive |  |
| O=C(Nc1cccc(Br)c1)c1ccc2snnc2c1 | inactive |  |
| CCCSc1ncc(Cl)c(C(=O)Nc2sc3c(c2C(=O)NCCOC)CCCC3)n1 | inactive |  |
| c1ccc(-n2nnnc2N2CCOCC2)cc1 |  | -32.7% [at 102 µM] (inactive) |
| CN=C1S/C(=C\c2ccc(Sc3ccc(Cl)cc3)o2)C(=O)N1C | inactive |  |
| COc1ccc(S(=O)(=O)N2CCOCC2)cc1NC(=O)CSc1ncnc2ccccc12 | inactive |  |
| COc1cccc(C(=O)Nc2ccc(N3CCN(C(=O)c4ccco4)CC3)cc2)c1 | inactive |  |
| CCN(CC)c1ccc(/C=N/NC(=O)CNC(=O)c2cccs2)cc1 | 50.1 µM (active) |  |
| O=C(Nc1cc2c3c(c1)CC(=O)N3CCC2)c1ccccc1F | inactive |  |
| CCn1ccnc1CN1CCCC(C(=O)c2ccc3c4c(cccc24)CC3)C1 (centres undefined) | 35.5 µM (active) |  |
| COC(=O)c1ccc(NCC(=O)N2CCCCCC2)cc1 | inactive |  |

| SMILES | Potency | activity, negative = inhibition |
| --- | --- | --- |
| Cc1csc2nc(COc3ccc(NC(=O)COc4ccccc4)cc3)cc(=O)n12 | inactive |  |
| Cc1cccc(C(=O)Nc2ccc(S(=O)(=O)N3CCCCC3c3cccnc3)cc2)c1 (centres undefined) | inactive |  |
| COc1cc(/C=C2/C(=O)NN(c3ccc(F)cc3)C2=O)cc([N+](=O)[O-])c1O | 39.8 µM (active) |  |
| CC(=O)c1ccc(NS(=O)(=O)c2ccc(-c3cc(C)no3)s2)cc1 | inactive |  |
| O=C(O)c1ccc(NC(=O)c2ccc(COc3ccc(Cl)cc3)o2)cc1 | inactive |  |
| Cc1nc2ccc(NC(=O)N3CCC(c4ccccc4)C3)cc2nc1C (centres undefined) |  | 12.3% [at 12.7 µM] (inactive) |
| Cc1ccc(-n2c(N)c(C(=O)N3CCOCC3)sc2=S)c(C)c1 | 7.94 µM (active) |  |
| Cc1ccc(Cc2nnc(SCC(=O)Nc3ccccc3C)[nH]c2=O)cc1 | inactive |  |
| CC(C)(C)SCCNC(=O)c1cccc([N+](=O)[O-])c1 | inactive |  |
| CN(CCNC(=O)c1cc2c(-c3ccccc3F)nn(C)c2s1)C1CCCCC1 | inactive |  |
| Cn1c(=O)c2c(ncn2CC(=O)Nc2cccc(C(F)(F)F)c2)n(C)c1=O | inactive |  |
| O=C(CC1N=C2c3ccccc3N=C(SCc3cccc(Cl)c3)N2C1=O)NCc1ccc2c(c1)OCO2 (centres undefined) | inactive |  |
| Cc1ccc(CC2CC(=O)N(c3ccc4c(c3)OCCO4)C2=O)cc1 (centres undefined) | inactive |  |
| COc1ccc(NC(=O)c2cnc(Nc3ccc(C)c(Cl)c3)c3ccccc23)cc1OC | inactive |  |
| Cc1cccc(-n2c(Cc3cc(=O)[nH]c(=O)[nH]3)nnc2SCC(=O)Nc2cccc(C(F)(F)F)c2)c1 |  | 15.1% [at 102 µM] (inactive) |
| CCOC(=O)c1c(NC(=O)CSc2cn(CC)c3ccccc23)sc2c1CCC2 | 56.2 µM (active) |  |
| O=[N+]([O-])c1ccc(NCCCN2CCOCC2)c(Cl)c1 |  | 20.5% [at 2.33 µM] (inactive) |
| O=C(Cn1nc(C(F)(F)F)c2c1CCCC2)Nc1ccc(Cl)cc1 | inactive |  |
| Cc1ccccc1-c1n[nH]c(=S)n1C | 10 µM (active) |  |
| CN(Cc1cccc2ncccc12)C(=O)CC1C(=O)NCCN1Cc1ccc(F)cc1 (centres undefined) | 44.7 µM (active) |  |
| CC(C)N1CCC(=NNc2ccc([N+](=O)[O-])cc2S(=O)(=O)N2CCOCC2)CC1 | 15.8 µM (active) |  |
| COc1ccccc1-c1nnc(SCC(N)=O)o1 | inactive |  |
| CCC(C)(C)c1ccc(OCC(=O)N(C)C)c(C(C)(C)CC)c1 | inactive |  |
| CCOC(=O)C1CCN(S(=O)(=O)c2cc(F)ccc2OC)CC1 | inactive |  |

| SMILES | Potency | activity, negative = inhibition |
| --- | --- | --- |
| Nc1nnnn1/N=C/c1cc([N+](=O)[O-])ccc1O | inactive |  |
| COc1ccccc1Cc1nc2ccccc2nc1SCC(=O)N1CCCc2ccccc21 | inactive |  |
| COc1ccccc1OCCNc1cc(N2CCOCC2)ccc1[N+](=O)[O-] | 39.8 µM (active) |  |
| O=C1CCc2cc(S(=O)(=O)Nc3ccc(C(F)(F)F)cc3)cc3c2N1CC3 |  | -22.3% [at 0.501 µM] (inactive) |
| Cc1ccccc1CNC(=O)Cn1c(C)c2cnn(-c3ccccc3)c(=O)c2c1C | inactive |  |
| C[C@@H](NC(=O)c1nc[nH]c1C(=O)N1CCN(C(=O)OC(C)(C)C)CC1)c1ccccc1 |  | 4.62% [at 2.33 µM] (inactive) |
| CC1CC(C)CN(C/C=C/c2ccccc2[N+](=O)[O-])C1 (centres undefined) | 50.1 µM (active) |  |
| COCCNc1ccc(-c2n[nH]c(=O)c3ccccc23)cc1[N+](=O)[O-] | inactive |  |
| CCCC12CN3CC(CCC)(CN(C1)C3c1c[nH]c3ccc(OC)cc13)C2=O (centres undefined) | inactive |  |
| CC(C)NC(=O)NC(=O)CSc1nnc(-c2ccccc2F)n1N | inactive |  |
| Cc1ccccc1OCC(O)CN1CCN(c2ccccn2)CC1 (centres undefined) | inactive |  |
| O=C(O)CCc1nc2cc(Cl)ccc2n(Cc2ccccc2)c1=O | 50.1 µM (active) |  |
| CCN(CC)CCNC(=O)CN1N=C(c2ccc(OC)cc2)CCC1=O | inactive |  |
| CCOC(=O)Cc1csc(NC(=O)CSc2nnc(-c3cccnc3)n2Cc2ccco2)n1 | inactive |  |
| COc1ccc(-c2nn(CC(=O)Nc3ccccc3F)c3c2cnc2ccc(F)cc23)cc1 | inactive |  |
| Cc1cc(C)c2oc(-c3cccc(NC(=O)c4cccc(F)c4)c3C)nc2c1 | inactive |  |
| O=C(/C=C/c1cccc([N+](=O)[O-])c1)OCC(=O)N1CCOCC1 |  | 12.5% [at 12.7 µM] (inactive) |
| CSc1ccc(NC(=O)Cn2nnnc2-c2ccccc2F)cc1 | inactive |  |
| Cc1cc2c(cc3c(SCc4cccc(Cl)c4)nnc(C)n32)o1 | 7.08 µM (active) |  |
| CC(OC(=O)Cc1ccc(F)cc1)C(=O)N1CCc2ccccc21 (centres undefined) | inactive |  |
| Cc1ccc(S(=O)(=O)CC(=O)Nc2nnc(C)s2)cc1 | inactive |  |
| COc1cc([N+](=O)[O-])cc([N+](=O)[O-])c1NC(=O)N1CCOCC1 | 50.1 µM (active) |  |
